Measurements taken from PubChem BioAssay (EPA / NIEHS).
Results filed as inconclusive are left out. The source made the active and inactive calls. How the source made its calls: active means hit-call score of the fitted dose curve at least 0.9, where 1 is the maximum; inconclusive means response in the unintended direction; inactive means score below 0.9.

Target: human Beta-secretase (BACE), BACE1 (gene 23621) (UniProt P56817)
Assay: NVS_ENZ_hBACE: NovaScreen (NVS) Enzymatic Assay for human Beta-secretase (BACE) (AID 2283140);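 further: hits are inhibitors that reduce fluorescent substrate signal versus DMSO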
In short: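 Fluorescence intensity read-out of protease activity defines this endpoint; signal loss relative to DMSO baseline marks inhibition. Recombinant enzyme from SF9 cells, cell-free format, 1 h exposure. Single-concentration duplicate screen (25 uM) precedes concentration-series follow-up.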

human Beta-secretase (BACE), BACE1 (gene 23621), sequence (P56817 whole entry, looked up): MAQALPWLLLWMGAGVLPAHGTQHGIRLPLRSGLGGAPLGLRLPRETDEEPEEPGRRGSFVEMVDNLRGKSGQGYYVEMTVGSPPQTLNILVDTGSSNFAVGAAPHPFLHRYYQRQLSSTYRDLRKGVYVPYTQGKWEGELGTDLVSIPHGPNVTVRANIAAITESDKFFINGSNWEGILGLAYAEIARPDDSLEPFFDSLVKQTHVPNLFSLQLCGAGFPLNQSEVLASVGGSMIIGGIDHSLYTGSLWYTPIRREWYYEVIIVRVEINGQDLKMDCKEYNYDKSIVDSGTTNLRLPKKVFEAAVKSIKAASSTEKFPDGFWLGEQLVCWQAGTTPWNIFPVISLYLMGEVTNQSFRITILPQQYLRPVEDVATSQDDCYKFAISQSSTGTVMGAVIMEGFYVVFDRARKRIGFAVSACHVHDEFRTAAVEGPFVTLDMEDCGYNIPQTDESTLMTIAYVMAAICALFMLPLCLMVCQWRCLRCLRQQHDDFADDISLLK

Which AC50 does the source give for `c1ccc2c(c1)ccc1cc3c(ccc4ccccc43)cc12` here?
Its AC50 is 13 µM (active).

For `CCCCC(CC)COC(=O)c1ccccc1O` (stereo not drawn), which AC50 is on record?
The AC50 was 11.1 µM (active).

With `C=CCOCC(O)CCl` (stereo not drawn) as the molecule, how does the outcome read?
Its outcome is “inactive”.

Which outcome does the source give for `CC1(C)S[C@@H]2[C@H](NC(=O)COc3ccccc3)C(=O)N2[C@H]1C(=O)O` here?
The outcome was “inactive”.

How did the AC50 turn out when `CCCCCCCCCCCCCCCC[N+](C)(C)CC` was run?
Its AC50 is 6.41 µM (active).

Target: human Dual Specificity Protein Phosphatase 3 (DUSP3), DUSP3 (gene 1845) (UniProt P51452)
Sequence (P51452 whole entry, looked up): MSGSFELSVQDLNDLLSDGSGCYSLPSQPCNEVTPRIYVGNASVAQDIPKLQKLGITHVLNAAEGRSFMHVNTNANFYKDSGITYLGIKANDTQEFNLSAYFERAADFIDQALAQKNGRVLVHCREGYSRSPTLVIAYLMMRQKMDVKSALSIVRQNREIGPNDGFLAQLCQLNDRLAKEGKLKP
Assay: NVS_ENZ_hDUSP3: NovaScreen (NVS) Enzymatic Assay for human Dual Specificity Protein Phosphatase 3 (DUSP3) (AID 2283152);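 further: phosphatase activity of recombinant human DUSP3 on a fluorogenic substrate without cells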
In short: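 Cell-free fluorescence-intensity enzyme activity assay with recombinant protein and substrate; loss of signal fitted relative to DMSO baseline. Primary screen in duplicate at 25 uM, actives then run in concentration series; measured 0 h after dosing.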

`O=C1CCC(=O)N1Cl` was tested. Which AC50 did it give?
The AC50 was 16.5 µM (active).

`N#[N+]c1ccc2c(S(=O)(=O)[O-])cccc2c1O` was tested. Which AC50 did it give?
The AC50 was 14.9 µM (active).

How did the AC50 turn out when `CCCCCCCCCCCCCCCC[N+](C)(C)CC` was run?
The AC50 was 20.8 µM (active).

Target: human Ephrin type-A Receptor 1 (EphA1), EPHA1 (gene 2041) (UniProt P21709)
Sequence (P21709 whole entry, looked up): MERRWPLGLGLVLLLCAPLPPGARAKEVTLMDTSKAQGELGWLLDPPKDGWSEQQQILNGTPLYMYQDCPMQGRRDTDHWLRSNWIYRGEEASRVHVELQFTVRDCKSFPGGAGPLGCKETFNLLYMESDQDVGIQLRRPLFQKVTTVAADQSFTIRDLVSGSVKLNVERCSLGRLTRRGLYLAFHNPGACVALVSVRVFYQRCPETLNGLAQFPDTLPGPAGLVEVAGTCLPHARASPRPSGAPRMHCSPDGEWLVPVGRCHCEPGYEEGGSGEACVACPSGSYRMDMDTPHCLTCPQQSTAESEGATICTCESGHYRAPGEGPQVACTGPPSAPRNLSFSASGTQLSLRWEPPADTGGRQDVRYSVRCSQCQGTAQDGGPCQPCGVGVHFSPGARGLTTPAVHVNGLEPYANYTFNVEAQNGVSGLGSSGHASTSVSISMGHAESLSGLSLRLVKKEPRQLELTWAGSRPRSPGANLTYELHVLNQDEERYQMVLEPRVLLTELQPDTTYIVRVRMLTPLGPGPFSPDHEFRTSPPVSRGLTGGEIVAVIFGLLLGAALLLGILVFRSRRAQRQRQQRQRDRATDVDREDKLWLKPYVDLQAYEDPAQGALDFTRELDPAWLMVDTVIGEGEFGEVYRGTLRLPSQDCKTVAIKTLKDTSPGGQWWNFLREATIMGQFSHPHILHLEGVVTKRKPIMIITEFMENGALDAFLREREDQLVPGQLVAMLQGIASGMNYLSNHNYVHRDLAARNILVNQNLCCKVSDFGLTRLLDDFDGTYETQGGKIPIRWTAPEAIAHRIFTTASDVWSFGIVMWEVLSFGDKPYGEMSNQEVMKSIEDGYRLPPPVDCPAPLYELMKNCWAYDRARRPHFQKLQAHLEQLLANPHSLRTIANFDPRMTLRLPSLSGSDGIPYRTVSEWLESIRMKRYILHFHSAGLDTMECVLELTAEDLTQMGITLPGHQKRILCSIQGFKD
Assay: NVS_ENZ_hEphA1: NovaScreen (NVS) Enzymatic Assay for human Ephrin type-A Receptor 1 (EphA1) (AID 2283158);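 further: activity is signal loss versus DMSO meaning EphA1 kinase inhibition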
In short: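 Here the EphA1 protein is recombinant and the substrate fluorescent, with electrophoretic separation before fluorescence detection at 1 hour. Signal loss against DMSO defines activity; plate controls included; follow-up concentration series reach 50 uM.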

Which AC50 does the source give for `CCC(CC)C(=O)O` here?
Its AC50 is 4.56 µM (active).

Which outcome does the source give for `C/C=C\C/C=C/CCCCCCCCOC(C)=O` here?
The outcome was “inactive”.

How did the outcome turn out when `COCCOCCOCCOCCOC` was run?
The outcome was “inactive”.

How did the outcome turn out when `S=C(NC1CCCCC1)NC1CCCCC1` was run?
The outcome was “inactive”.

How did the AC50 turn out when `Cc1ccc(N)c([N+](=O)[O-])c1` was run?
The AC50 was 43.4 µM (active).

For `CNC(=S)N(C)C`, which AC50 is on record?
The AC50 was 18.6 µM (active).

With `CC(C)(c1cc(Br)c(OCCO)c(Br)c1)c1cc(Br)c(OCCO)c(Br)c1` as the molecule, how does the outcome read?
The outcome was “inactive”.

How did the outcome turn out when `N#[N+]c1ccc2c(S(=O)(=O)[O-])cccc2c1O` was run?
Its outcome is “inactive”.

With `Cc1cc(C)c(C)c(C)c1` as the molecule, how does the outcome read?
Its outcome is “inactive”.

With `CCCCCCCCCCCCCCCC[N+](C)(C)CC` as the molecule, how does the outcome read?
The outcome was “inactive”.

Target: human Matrix Metalloproteinase-9 (MMP9), MMP9 (gene 4318) (UniProt P14780)
Sequence (P14780 whole entry, looked up): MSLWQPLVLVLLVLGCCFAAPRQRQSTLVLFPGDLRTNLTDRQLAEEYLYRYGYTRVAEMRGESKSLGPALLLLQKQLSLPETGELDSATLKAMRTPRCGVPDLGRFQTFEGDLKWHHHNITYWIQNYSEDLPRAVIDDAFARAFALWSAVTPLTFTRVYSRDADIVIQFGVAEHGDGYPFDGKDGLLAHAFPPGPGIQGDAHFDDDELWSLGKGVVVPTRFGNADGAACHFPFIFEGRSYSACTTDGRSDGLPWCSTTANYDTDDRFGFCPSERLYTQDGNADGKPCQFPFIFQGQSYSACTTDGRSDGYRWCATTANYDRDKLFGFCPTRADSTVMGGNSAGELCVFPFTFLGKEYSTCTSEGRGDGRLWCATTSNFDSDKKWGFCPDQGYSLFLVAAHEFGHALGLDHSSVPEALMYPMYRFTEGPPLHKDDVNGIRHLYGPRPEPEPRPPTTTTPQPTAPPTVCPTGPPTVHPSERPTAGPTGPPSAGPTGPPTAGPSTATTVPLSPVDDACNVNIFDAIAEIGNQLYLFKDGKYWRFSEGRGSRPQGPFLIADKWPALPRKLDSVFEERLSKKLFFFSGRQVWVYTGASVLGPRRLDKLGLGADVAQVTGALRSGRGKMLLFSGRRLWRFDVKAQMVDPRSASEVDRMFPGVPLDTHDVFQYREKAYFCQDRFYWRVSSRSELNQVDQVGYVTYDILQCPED
Assay: NVS_ENZ_hMMP9: NovaScreen (NVS) Enzymatic Assay for human Matrix Metalloproteinase-9 (MMP9) (AID 2283190);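 further: cell-free recombinant MMP9 protease activity read by fluorescent substrate signal; active means inhibition seen as loss of fluorescence signal versus DMSO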
Procedure: NVS_ENZ_hMMP9 is a biochemical, single-readout assay that uses extracted gene-proteins in a cell-free assay. Measurements were taken 1 hour after chemical dosing in a 96-well plate.NVS_ENZ_hMMP9 is one of one assay component(s) measured or calculated from the NVS_ENZ_hMMP9 assay. It is designed to make measurements of enzyme activity, a form of enzyme reporter, as detected with fluorescence intensity signals by Fluorescence technology.Data from the assay component NVS_ENZ_hMMP9 was analyzed into 1 assay endpoint. This assay endpoint, NVS_ENZ_hMMP9, was analyzed in the positive analysis fitting direction relative to DMSO as the negative control and baseline of activity. Using a type of enzyme reporter, loss-of-signal activity can be used to understand changes in the enzymatic activity as they relate to the gene MMP9. Furthermore, this assay endpoint can be referred to as a primary readout, because this assay has produced multiple assay endpoints where this one serves a enzymatic activity function. To generalize the intended target to other relatable targets, this assay endpoint is annotated to the protease intended target family, where the subfamily is matrix metalloproteinase.
Binding assays used specific radioligands (tritiated, iodinated) with non-radioactive competitive displacement ligands in agonist or antagonist protocols (as indicated) and various reference compounds and inhibitors to titrate specific binding to receptors and transporters. Most enzyme assays (CYPs, kinases, phosphatases, proteases, HDACs) used recombinant protein and specific substrates (fluorescence mostly, some colorimetric and radioactive) and inhibitors, followed by a biochemical separation of substrate and product. All assays for the biochemical HTS were initially run in duplicate at a single concentration (10 uM for CYP450 assays and 25 uM for all others). […] Each assay was run with positive and negative controls, and concurrent controls on every plate. The follow-up (secondary) screen tested active chemical-pairs in concentration series, as well as a few additional assays not tested in the primary screen, some selected negative inactives, and several cases re-run in the concentration series for confirmatory purposes.

How did the AC50 turn out when `c1ccc2c(c1)ccc1cc3c(ccc4ccccc43)cc12` was run?
Its AC50 is 4.46 µM (active).

For `C/C=C\C/C=C/CCCCCCCCOC(C)=O`, which AC50 is on record?
The AC50 was 13.7 µM (active).

Which AC50 does the source give for `CCC(C)C=O` (stereo not drawn) here?
The AC50 was 8.8 µM (active).

Which AC50 does the source give for `S=C(NC1CCCCC1)NC1CCCCC1` here?
The AC50 was 6.33 µM (active).

How did the AC50 turn out when `CNC(=S)N(C)C` was run?
Its AC50 is 1.04 µM (active).

For `CCCCCCCCCCCCCCCC[N+](C)(C)CC`, which outcome is on record?
Its outcome is “inactive”.

Target: human Phosphodiesterase 10 (PDE10), PDE10A (gene 10846) (UniProt Q9Y233)
Sequence (Q9Y233 whole entry, looked up): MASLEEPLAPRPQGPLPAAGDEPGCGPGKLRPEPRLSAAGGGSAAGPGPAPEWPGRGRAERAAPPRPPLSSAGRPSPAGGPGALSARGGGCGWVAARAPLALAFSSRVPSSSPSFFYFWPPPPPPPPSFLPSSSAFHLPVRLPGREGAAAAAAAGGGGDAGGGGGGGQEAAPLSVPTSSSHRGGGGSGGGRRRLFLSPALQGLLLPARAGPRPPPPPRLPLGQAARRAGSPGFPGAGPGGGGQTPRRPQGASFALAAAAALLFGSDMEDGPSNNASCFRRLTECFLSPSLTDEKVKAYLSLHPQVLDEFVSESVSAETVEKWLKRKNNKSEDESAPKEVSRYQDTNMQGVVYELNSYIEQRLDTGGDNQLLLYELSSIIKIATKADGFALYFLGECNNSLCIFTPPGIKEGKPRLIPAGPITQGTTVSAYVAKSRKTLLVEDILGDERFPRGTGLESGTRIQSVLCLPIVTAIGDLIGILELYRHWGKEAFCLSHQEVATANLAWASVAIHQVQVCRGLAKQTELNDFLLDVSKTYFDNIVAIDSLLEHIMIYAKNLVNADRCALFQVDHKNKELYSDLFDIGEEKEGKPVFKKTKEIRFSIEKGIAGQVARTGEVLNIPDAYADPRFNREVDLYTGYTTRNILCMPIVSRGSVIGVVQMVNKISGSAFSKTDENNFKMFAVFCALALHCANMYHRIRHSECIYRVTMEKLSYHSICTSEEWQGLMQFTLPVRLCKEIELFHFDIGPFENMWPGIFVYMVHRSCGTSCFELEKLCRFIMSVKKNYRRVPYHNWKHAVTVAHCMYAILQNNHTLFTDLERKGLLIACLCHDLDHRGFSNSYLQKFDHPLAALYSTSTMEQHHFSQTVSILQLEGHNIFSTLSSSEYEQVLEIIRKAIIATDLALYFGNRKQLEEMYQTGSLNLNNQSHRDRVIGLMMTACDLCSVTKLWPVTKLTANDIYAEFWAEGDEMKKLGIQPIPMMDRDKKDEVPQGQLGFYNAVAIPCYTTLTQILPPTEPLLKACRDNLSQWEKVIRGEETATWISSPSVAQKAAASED
Assay: NVS_ENZ_hPDE10: NovaScreen (NVS) Enzymatic Assay for human Phosphodiesterase 10 (PDE10) (AID 2283195)
In short: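 Readout is fluorescence intensity following electrophoretic mobility-shift separation, 1 h after dosing of isolated PDE10A protein. Hits meeting a preset threshold at 25 uM went to concentration series (max 50 uM), analysed relative to DMSO.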

For `CCCCCCCCCCc1ccccc1`, which outcome is on record?
The outcome was “inactive”.

How did the AC50 turn out when `C=C(C)CCO` was run?
The AC50 was 38.2 µM (active).

For `C=C(C)C(=O)OCC(C)C`, which outcome is on record?
Its outcome is “inactive”.

`Cc1ccc(C2OC[C@@H]3OC(c4ccc(C)cc4)O[C@H]([C@H](O)CO)[C@@H]3O2)cc1` (stereo partly drawn) was tested. Which outcome did it give?
The outcome was “inactive”.

For `Cn1c(=O)[nH]c2ncn(C)c2c1=O`, which outcome is on record?
The outcome was “inactive”.

For `CC(C)(C)c1n[nH]c(=O)n(N)c1=O`, which outcome is on record?
Its outcome is “inactive”.

For `CCOC(=O)[C@H](C)O`, which outcome is on record?
The outcome was “inactive”.

With `CCC(C)C=O` (stereo not drawn) as the molecule, how does the AC50 read?
The AC50 was 16.2 µM (active).

For `Nc1cccc(C(F)(F)F)c1`, which outcome is on record?
The outcome was “inactive”.

How did the outcome turn out when `OCCCS` was run?
The outcome was “inactive”.

`Cc1ccc(N)c([N+](=O)[O-])c1` was tested. Which AC50 did it give?
The AC50 was 25 µM (active).

How did the outcome turn out when `O=Nc1ccc(O)cc1` was run?
Its outcome is “inactive”.

For `O=C1CCCC(=O)O1`, which outcome is on record?
Its outcome is “inactive”.

With `CC(C)(c1cc(Br)c(OCCO)c(Br)c1)c1cc(Br)c(OCCO)c(Br)c1` as the molecule, how does the AC50 read?
The AC50 was 20.2 µM (active).

For `O=CN1CCCCC1`, which outcome is on record?
Its outcome is “inactive”.

For `CC1OC1C1CCC2(C)OC2C1` (stereo not drawn), which outcome is on record?
Its outcome is “inactive”.

Which outcome does the source give for `CCCCCCCCCCCCCCCC[N+](C)(C)CC` here?
The outcome was “inactive”.

For `NC(=O)NNC(N)=O`, which outcome is on record?
The outcome was “inactive”.

Target: human Phosphoinositide 3-kinase alpha (PI3Ka), PIK3CA (gene 5290) (UniProt P42336)
Assay: NVS_ENZ_hPI3Ka: NovaScreen (NVS) Enzymatic Assay for human Phosphoinositide 3-kinase alpha (PI3Ka) (AID 2283196)
In short: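 Recombinant human PI3Kα with fluorescent substrate, 1 h, product separated by electrophoretic mobility shift; 25 uM duplicate screen, hits (e.g., 30% inhibition) retested singly up to 50 uM; loss of signal vs DMSO.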

How did the AC50 turn out when `CCCOC(=O)CCCCC(=O)OCCC` was run?
Its AC50 is 2 µM (active).

`COCCOCCOCCOCCOC` was tested. Which outcome did it give?
Its outcome is “inactive”.

With `Cc1ccc(N)c([N+](=O)[O-])c1` as the molecule, how does the outcome read?
The outcome was “inactive”.

With `CNC(=S)N(C)C` as the molecule, how does the outcome read?
The outcome was “inactive”.

For `CC(C)(c1cc(Br)c(OCCO)c(Br)c1)c1cc(Br)c(OCCO)c(Br)c1`, which AC50 is on record?
Its AC50 is 2.62 µM (active).

How did the outcome turn out when `N#[N+]c1ccc2c(S(=O)(=O)[O-])cccc2c1O` was run?
The outcome was “inactive”.

`Cc1cc(C)c(C)c(C)c1` was tested. Which outcome did it give?
The outcome was “inactive”.

For `CCCCCCCCCCCCCCCC[N+](C)(C)CC`, which AC50 is on record?
Its AC50 is 1.95 µM (active).

Target: human Vascular Endothelial Growth Factor Receptor 1 (VEGFR1), FLT1 (gene 2321) (UniProt P17948)
Sequence (P17948 whole entry, looked up): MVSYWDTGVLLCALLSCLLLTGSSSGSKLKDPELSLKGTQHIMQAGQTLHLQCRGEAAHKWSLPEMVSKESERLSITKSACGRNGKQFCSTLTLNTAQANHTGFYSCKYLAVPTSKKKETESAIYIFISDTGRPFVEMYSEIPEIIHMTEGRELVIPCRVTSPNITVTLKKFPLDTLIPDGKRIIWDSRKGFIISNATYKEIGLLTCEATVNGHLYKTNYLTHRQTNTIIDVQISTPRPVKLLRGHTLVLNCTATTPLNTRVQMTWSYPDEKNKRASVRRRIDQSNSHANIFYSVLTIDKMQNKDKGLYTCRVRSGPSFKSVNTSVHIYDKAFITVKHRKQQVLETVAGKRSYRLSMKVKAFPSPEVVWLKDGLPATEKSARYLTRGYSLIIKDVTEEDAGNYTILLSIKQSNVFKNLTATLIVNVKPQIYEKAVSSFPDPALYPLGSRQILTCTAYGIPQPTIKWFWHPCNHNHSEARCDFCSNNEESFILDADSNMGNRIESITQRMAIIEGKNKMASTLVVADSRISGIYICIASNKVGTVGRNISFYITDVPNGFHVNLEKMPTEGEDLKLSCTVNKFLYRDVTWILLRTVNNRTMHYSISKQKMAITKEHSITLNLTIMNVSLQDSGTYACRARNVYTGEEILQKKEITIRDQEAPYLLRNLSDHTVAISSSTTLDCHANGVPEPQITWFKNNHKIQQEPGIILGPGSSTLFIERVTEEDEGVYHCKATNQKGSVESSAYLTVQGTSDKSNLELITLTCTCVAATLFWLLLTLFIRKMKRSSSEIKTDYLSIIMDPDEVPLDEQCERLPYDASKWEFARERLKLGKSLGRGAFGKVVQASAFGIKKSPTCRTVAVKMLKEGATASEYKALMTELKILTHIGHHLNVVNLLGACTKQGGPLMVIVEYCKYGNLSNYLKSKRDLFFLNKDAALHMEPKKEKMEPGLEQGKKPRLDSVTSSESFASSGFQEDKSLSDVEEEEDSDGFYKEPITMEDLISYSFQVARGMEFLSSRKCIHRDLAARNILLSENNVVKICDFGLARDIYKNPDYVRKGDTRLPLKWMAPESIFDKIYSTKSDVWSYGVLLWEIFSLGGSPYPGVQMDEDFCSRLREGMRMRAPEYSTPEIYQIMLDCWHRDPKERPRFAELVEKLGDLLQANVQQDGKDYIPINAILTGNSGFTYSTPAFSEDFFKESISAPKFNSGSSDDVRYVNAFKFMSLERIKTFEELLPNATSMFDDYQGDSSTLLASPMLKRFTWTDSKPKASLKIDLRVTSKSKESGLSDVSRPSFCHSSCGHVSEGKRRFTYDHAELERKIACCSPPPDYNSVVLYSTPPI
Assay: NVS_ENZ_hVEGFR1: NovaScreen (NVS) Enzymatic Assay for human Vascular Endothelial Growth Factor Receptor 1 (VEGFR1) (AID 2283226)
In short: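 Kinase activity of recombinant human VEGFR1 was read by fluorescence after electrophoretic separation of product from substrate, 1 h post-dosing; initial duplicate single-point testing at 25 uM, followed by concentration-series follow-up, with DMSO as baseline.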

Which AC50 does the source give for `CCCOC(=O)CCCCC(=O)OCCC` here?
Its AC50 is 42.3 µM (active).

How did the outcome turn out when `CNC(=S)N(C)C` was run?
Its outcome is “inactive”.

With `CCCCCCCCCCCCCCCC[N+](C)(C)CC` as the molecule, how does the outcome read?
The outcome was “inactive”.
